Test results reported in publication PMC13541613, “GHT-SELEX demonstrates unexpectedly high intrinsic sequence specificity and complex DNA binding of many human transcription factors”.

Tests used:
Test in all cases: HT-SELEX; 20 mM HEPES pH 7, 140 mM KCl, 5 mM NaCl, 1 mM K2HPO4, 2 mM MgSO4, 100 uM EGTA, ZnSO4, 0.1% Tween20; room temperature, 1 h; high values mean tight binding
Conditions in all cases: protein: ivt; tags: eGFP (N-terminal); dsDNA, one strand shown
ZNF721 full-length = ZNF721 full-length (Homo sapiens, UniProt Q8TF20-2 1-923)
Chain of ZNF721 full-length (Q8TF20 other isoform, or with tags, fused parts or gaps): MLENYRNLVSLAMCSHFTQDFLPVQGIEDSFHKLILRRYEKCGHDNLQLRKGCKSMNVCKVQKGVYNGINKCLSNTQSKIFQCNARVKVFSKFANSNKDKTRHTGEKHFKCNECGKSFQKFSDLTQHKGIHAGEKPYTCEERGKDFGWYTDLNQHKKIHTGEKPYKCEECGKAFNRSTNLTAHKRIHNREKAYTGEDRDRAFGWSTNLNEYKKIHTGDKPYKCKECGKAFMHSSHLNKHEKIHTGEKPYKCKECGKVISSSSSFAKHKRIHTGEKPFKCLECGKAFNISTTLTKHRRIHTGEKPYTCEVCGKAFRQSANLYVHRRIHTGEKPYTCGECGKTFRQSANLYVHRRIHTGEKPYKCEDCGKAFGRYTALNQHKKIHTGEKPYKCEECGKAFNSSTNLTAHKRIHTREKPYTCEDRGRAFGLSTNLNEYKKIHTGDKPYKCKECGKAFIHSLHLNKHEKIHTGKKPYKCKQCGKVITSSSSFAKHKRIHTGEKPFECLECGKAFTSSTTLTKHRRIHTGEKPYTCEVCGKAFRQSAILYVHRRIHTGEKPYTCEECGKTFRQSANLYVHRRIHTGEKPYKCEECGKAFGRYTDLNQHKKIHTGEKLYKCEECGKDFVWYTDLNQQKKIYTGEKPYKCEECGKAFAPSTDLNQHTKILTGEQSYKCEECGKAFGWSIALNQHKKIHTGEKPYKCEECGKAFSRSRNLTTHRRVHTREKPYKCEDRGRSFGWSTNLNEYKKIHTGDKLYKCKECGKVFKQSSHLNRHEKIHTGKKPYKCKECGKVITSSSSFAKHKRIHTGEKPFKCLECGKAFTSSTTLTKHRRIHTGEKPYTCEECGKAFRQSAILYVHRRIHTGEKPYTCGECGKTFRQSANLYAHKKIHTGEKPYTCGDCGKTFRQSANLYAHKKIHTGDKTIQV
How it was run: (§1)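 The binding signal is a relative k-mer count in selected reads, and higher values mean tighter binding. To obtain these reads, bead-bound tagged transcription factor (full-length or DNA-binding-domain fragment, produced in HEK293 lysate or cell-free extract) was mixed with a randomized 40-base DNA library for 1 h at room temperature in low-stringency HEPES/KCl buffer with Tween20. Bound DNA was recovered by washing and heat elution, PCR-amplified through successive cycles and sequenced on Illumina (~3 million 60 bp reads per sample).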

ZNF721 DBD1 = ZNF721 DBD1 (Homo sapiens, UniProt Q8TF20-2 29-461)
Chain of ZNF721 DBD1 (Q8TF20 17-449): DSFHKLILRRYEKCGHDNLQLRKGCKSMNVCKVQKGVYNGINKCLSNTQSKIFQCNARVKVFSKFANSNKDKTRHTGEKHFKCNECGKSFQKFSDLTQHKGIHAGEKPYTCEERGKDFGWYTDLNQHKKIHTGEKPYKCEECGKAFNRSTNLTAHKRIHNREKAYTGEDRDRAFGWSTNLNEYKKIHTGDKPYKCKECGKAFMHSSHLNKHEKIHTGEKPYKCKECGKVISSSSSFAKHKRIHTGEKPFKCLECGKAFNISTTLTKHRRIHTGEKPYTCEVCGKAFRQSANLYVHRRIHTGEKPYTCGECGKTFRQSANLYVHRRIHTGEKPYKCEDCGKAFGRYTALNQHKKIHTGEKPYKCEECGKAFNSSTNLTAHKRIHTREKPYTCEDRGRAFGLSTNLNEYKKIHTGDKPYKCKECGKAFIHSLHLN
How it was run: as §1

ZNF721 DBD2 = ZNF721 DBD2 (Homo sapiens, UniProt Q8TF20-2 395-923)
Chain of ZNF721 DBD2 (Q8TF20 383-911): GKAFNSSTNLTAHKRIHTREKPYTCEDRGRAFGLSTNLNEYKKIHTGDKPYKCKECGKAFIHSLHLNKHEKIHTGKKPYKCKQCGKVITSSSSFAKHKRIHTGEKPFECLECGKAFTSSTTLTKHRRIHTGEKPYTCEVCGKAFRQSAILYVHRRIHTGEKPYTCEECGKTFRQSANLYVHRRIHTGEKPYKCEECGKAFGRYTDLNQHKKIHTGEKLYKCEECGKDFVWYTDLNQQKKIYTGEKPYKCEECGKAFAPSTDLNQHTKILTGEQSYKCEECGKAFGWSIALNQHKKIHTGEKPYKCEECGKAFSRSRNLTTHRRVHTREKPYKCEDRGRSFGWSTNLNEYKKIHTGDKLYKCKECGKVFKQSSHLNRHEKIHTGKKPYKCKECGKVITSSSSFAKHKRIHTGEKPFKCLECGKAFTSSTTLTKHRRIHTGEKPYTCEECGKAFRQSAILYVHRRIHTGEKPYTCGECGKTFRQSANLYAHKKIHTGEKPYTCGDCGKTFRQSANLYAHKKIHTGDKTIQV
How it was run: as §1

Sequence	binding signal (ZNF721 full-length)	binding signal (ZNF721 DBD1)	binding signal (ZNF721 DBD2)
GCCACCCACC	0.147 relative 10-mer count	0.00605 relative 10-mer count	0.00312 relative 10-mer count
CACCGCCCAC	0.123 relative 10-mer count	0.00482 relative 10-mer count	0.00372 relative 10-mer count
CCCCACCCCG	0.186 relative 10-mer count	0.00784 relative 10-mer count	0.00384 relative 10-mer count
ACAAAAAACA	0.143 relative 10-mer count	0.00197 relative 10-mer count	0.172 relative 10-mer count
CAGCCCCACC	0.116 relative 10-mer count	0.00349 relative 10-mer count	0.0291 relative 10-mer count
CCGCGCCCCC	0.115 relative 10-mer count	0.00427 relative 10-mer count	0.0018 relative 10-mer count
GGGGAGGGGA	0.125 relative 10-mer count	0.00674 relative 10-mer count	0.0036 relative 10-mer count
AAAGCAGCGT	0.371 relative 10-mer count	0.00115 relative 10-mer count	0.512 relative 10-mer count
AAAAAGCAGA	0.107 relative 10-mer count	0.00183 relative 10-mer count	0.0852 relative 10-mer count
CCCCACCACG	0.11 relative 10-mer count	0.0039 relative 10-mer count	0.00623 relative 10-mer count
AAAAAGCGTC	0.108 relative 10-mer count	0.0239 relative 10-mer count	0.0102 relative 10-mer count
CGCCCCACCC	0.236 relative 10-mer count	0.00844 relative 10-mer count	0.00312 relative 10-mer count
CCCACCATCC	0.152 relative 10-mer count	0.00647 relative 10-mer count	0.00527 relative 10-mer count
CCGCACCCCC	0.152 relative 10-mer count	0.00569 relative 10-mer count	0.00156 relative 10-mer count
CCCCCCCCTC	0.167 relative 10-mer count	0.00619 relative 10-mer count	0.00324 relative 10-mer count
CGACCCACCC	0.126 relative 10-mer count	0.00477 relative 10-mer count	0.00324 relative 10-mer count
CGCCCTCCCC	0.172 relative 10-mer count	0.0066 relative 10-mer count	0.00252 relative 10-mer count
CACCACCACC	0.19 relative 10-mer count	0.0072 relative 10-mer count	0.0109 relative 10-mer count
AACAGGGTAT	0.138 relative 10-mer count	0.00119 relative 10-mer count	0.2 relative 10-mer count

Sequence	binding signal (ZNF721 full-length)	binding signal (ZNF721 DBD1)	binding signal (ZNF721 DBD2)
CCCCCTCCAC	0.179 relative 10-mer count	0.00908 relative 10-mer count	0.00479 relative 10-mer count
CCCACCCATC	0.112 relative 10-mer count	0.00514 relative 10-mer count	0.00587 relative 10-mer count
ACCACCACCC	0.189 relative 10-mer count	0.00679 relative 10-mer count	0.00611 relative 10-mer count
AAAAAAAAGG	0.175 relative 10-mer count	0.00477 relative 10-mer count	0.12 relative 10-mer count
CCCCACCACC	0.447 relative 10-mer count	0.0213 relative 10-mer count	0.00767 relative 10-mer count
CCATCCCACC	0.138 relative 10-mer count	0.00697 relative 10-mer count	0.00575 relative 10-mer count
CCCCGCCCCG	0.144 relative 10-mer count	0.00486 relative 10-mer count	0.00348 relative 10-mer count
CGAAAAAAAG	0.159 relative 10-mer count	0.0289 relative 10-mer count	0.0578 relative 10-mer count
GGGGGTGGGA	0.205 relative 10-mer count	0.0115 relative 10-mer count	0.00312 relative 10-mer count
AGTGTATCCA	0.248 relative 10-mer count	0.11 relative 10-mer count	0.197 relative 10-mer count
AGCATATCCA	0.107 relative 10-mer count	0.0108 relative 10-mer count	0.102 relative 10-mer count
CGCCCCCTCC	0.135 relative 10-mer count	0.00605 relative 10-mer count	0.00407 relative 10-mer count
ACCACCCACC	0.242 relative 10-mer count	0.00945 relative 10-mer count	0.00875 relative 10-mer count
CCCCCCACCC	0.415 relative 10-mer count	0.0187 relative 10-mer count	0.0036 relative 10-mer count
CACCCGCCCC	0.188 relative 10-mer count	0.0066 relative 10-mer count	0.00108 relative 10-mer count
CCCACCGCCA	0.13 relative 10-mer count	0.00422 relative 10-mer count	0.00563 relative 10-mer count
CCCCCGCCAC	0.176 relative 10-mer count	0.00679 relative 10-mer count	0.0036 relative 10-mer count
CCCCTTCCCC	0.162 relative 10-mer count	0.00702 relative 10-mer count	0.00192 relative 10-mer count
